# Laboratory results from ChEMBL document CHEMBL4513216, “Probing the Open Global Health Chemical Diversity Library for Multistage-Active Starting Points for Next-Generation Antimalarials” (ACS Infect Dis, 2020).
# Out of some 65,000 compounds screened, about 2,100 (3.2%) showed an effect of 50% or more. The median lay at about -52%. This excerpt belongs to a sample that is enriched for strong results.
# Test system: Plasmodium falciparum
# Assay: Screen against P. falciparum Asexual Blood Stage (ABS), at 5uM
# Type: functional, Dd2
# Conditions: tested at 5 uM
row,SMILES,INHIBITION [%]
1,COc1cc(C(C)=O)ccc1OCCNCc1ccco1,1.68
2,CCc1nnc2n1CCN(Cc1ccc3c(c1)OCCO3)C2,-83
3,NC(=O)[C@@H]1Cc2ccccc2CN1S(=O)(=O)N1CCCCC1,-124
4,O=C(Nc1cccc(N2CCCC2)c1)C1CCCN1c1nccs1 (centres undefined),-129
5,COc1ccc([C@@H]2CN(Cc3ccncc3)C[C@H]2N(C)C)cc1,-36.3
6,OC1CCN(c2ccnc(NCCN3CCc4ccccc4C3)n2)C1 (centres undefined),-46.6
7,CN1CCCC(CCCc2cccnc2)(C(N)=O)C1 (centres undefined),-103
8,COc1ccccc1-n1nc(CC(C)C)nc1Cc1nnc(N)s1,-59.7
9,COc1cccc(-c2cc(CN)ccc2F)c1F,-77.3
10,Cc1ccc(S(=O)(=O)N2CCCCC(N3CCN(C)CC3)C2)cc1F (centres undefined),39.6
11,CC1=N[C@@]2(CC[C@@H]3CN(Cc4ccccc4)C[C@@H]32)C(=O)N1CC1CC1,17.7
12,CCC[C@H]1CN(S(=O)(=O)N(C)Cc2ccccc2)C[C@@H]1N,68.1
13,CCc1cccc(N2CCC(NC(=O)c3ccncc3)CC2)c1,-62.9
14,O=C(NCCN1CCOCC1)C(OC1CCCC1)c1ccccc1 (centres undefined),-78
15,COc1ccc(C)cc1CN(Cc1nc(C)c(C)o1)C1CCN(C)C1 (centres undefined),56.2
16,COc1ccccc1OC1CN(C(=O)c2ccccc2C(C)=O)C1,-184
17,O=C(O)c1ccc(CC2CCN(Cc3ccc(-c4cc[nH]n4)o3)C2)cc1 (centres undefined),-200
18,COc1cc(Oc2ccc(C(F)(F)F)cn2)ccc1CN1CCCC1,30.2
19,CCn1ccnc1CN1CCN(C(C)C(=O)NC2CCCC2)CC1 (centres undefined),51
20,Cc1noc(C2CCN(C(=O)c3ccc(N(C)C)nc3)CC2)n1,-27
21,Cc1cc(CN2CCN(C(=O)NC(C)c3cccnc3)CC2)no1 (centres undefined),49.7
22,CCc1cnc(N2CCc3cc(C(=O)NC)c(N(C)C)nc3CC2)nc1,-12.1
23,CN1CCCCC1c1cncc(N2CCC(O)CC2)n1 (centres undefined),-68.9

row,SMILES,INHIBITION [%]
1,c1coc(CN2CC[C@H]3O[C@@H](COCC4CC4)CC[C@H]32)c1,-93.2
2,O=C(c1cnccn1)N1CCC2(CC1)CCN(Cc1ccccn1)C2=O,-85.2
3,Cc1nccn1CCCn1cncc1-c1ccc2c(c1)CCC(C)N2C (centres undefined),66.4
4,CCN1CCOC(CNCc2ccccc2OCC(=O)N(C)C)C1 (centres undefined),-19.5
5,O=S(=O)(NCCCN1CCCC1)c1cc(F)cc(F)c1,67.4
6,O=C(NC1CC1)c1nc(Cn2c(C(F)F)nc3ccccc32)no1,-138
7,CN1CCO[C@H]2CN(S(=O)(=O)c3ccc(C#N)cc3)C[C@H]21,-81.8
8,COc1cc(CNCc2ccnc(N3CCCCC3)c2)cc(OC)c1,61.4
9,CC(=O)N1CCCC(c2ccc(Cc3ccccc3)cn2)C1 (centres undefined),60.4
10,CC(=O)N(Cc1ncc(C(C)C)o1)C1CCN(Cc2cc(C)no2)C1 (centres undefined),59
11,Cc1cc2c(cc1Cl)C=CC1(CCN(CC(=O)NC3CCCC3)CC1)O2,32.7
12,Cc1nn(C)c2nc(N(Cc3cnn(C)c3)C3CCCCC3)sc12,60
13,Cc1ccc(S(=O)(=O)N2CCc3nc(C4CCNCC4)ncc3C2)cc1,-51.4
14,Cc1nc(COc2ccc(OC3CCCCNC3=O)cc2)oc1C (centres undefined),-151
15,c1cncc(COc2ccccc2CNC2CCc3ncnn3C2)c1 (centres undefined),-137
16,Cc1csc(CNCC(C)c2nc3ccccc3o2)n1 (centres undefined),-27.8
17,CC(=O)Nc1nc(C(=O)N2CCCC(n3cncn3)C2)cs1 (centres undefined),-101
18,O=C(NCCN1CCC(c2cccs2)CC1)Nc1cccs1,64.2
19,CCc1nc(C)c(C(=O)N2C[C@@H](C(=O)O)[C@H](C3CC3)C2)s1,-112
20,COCC(=O)Nc1ccc(-c2noc([C@@H]3CCCN3C)n2)cn1,-28.7
21,CC(C)CCN1CCCC12Cc1ccccc1CNC2=O (centres undefined),51.7
22,CSc1nccc(N2CCC(NCc3nc(C)cc(C)n3)CC2)n1,-119
23,Cc1nn(CCO)c(C)c1CNC1CCOc2ccccc21 (centres undefined),-36

row,SMILES,INHIBITION [%]
1,CN1C(Cn2cccn2)C[C@@H]2CN(Cc3nccs3)CC[C@@H]21 (some centres undefined),-108
2,CN(C)CCCNC(=O)c1cc(-c2ccc3c(c2)CCO3)n[nH]1,-55.4
3,Cc1nn(C)cc1CN1CCN(CC2(c3ccccc3)CC2)CC1,67.2
4,Cn1ccnc1C(NCc1ccccc1)c1ccc(F)cc1 (centres undefined),-60.5
5,CN(C)[C@H]1CCN(c2ccnc(C(=O)NCc3ccco3)c2)C1,-95.2
6,CCCN1CCC(NCc2ccncc2)CC1,-47.1
7,CN(CCC#N)C(=O)Cn1nnnc1C(C)(C)C,-112
8,Cc1cccnc1CNC[C@H]1Cn2cc(-c3ccccc3)nc2CO1,30.8
9,O=C(c1c[nH]nn1)N1CCCC1C1CCCCC1 (centres undefined),51
10,CCS(=O)(=O)N1CCC(C(=O)NC(Cc2ccsc2)c2nccs2)CC1 (centres undefined),-83.8
11,COc1cccc(CNCC2CCN(CC(C)O)CC2)c1OC (centres undefined),-2.28
12,Cc1noc(C)c1CN(C)CCC(=O)N1CCc2sccc2C1,-54.3
13,CO[C@@H]1CCN(Cc2cccs2)[C@H]1Cc1ccncc1,-27.7
14,O=S(=O)(Cc1ccc(F)cc1)NCc1nnc2n1CCC2,-90.9
15,COCCNC(=O)Nc1cccc2c1CCN(S(C)(=O)=O)C2,-3.2
16,COCCN1CCC(CNC(=O)c2cc(Cl)c[nH]2)CC1,-2.76
17,CC(C)c1cc(C(=O)N2CCCC(Cn3cc(CO)nn3)C2)on1 (centres undefined),-137
18,CCc1cc(N2CCCNCC2)n2nc(C)c(C)c2n1,54.5
19,Cc1ccc2c(c1)CCC21CCN(C(=O)CO)CC1,-19.8
20,Cc1cc2nc(C(C)C)cc(NC(C)c3nncn3C3CCCC3)n2n1 (centres undefined),-49.8
21,O=c1ccc(-c2cccs2)nn1CN1CCN(c2ccccn2)CC1,-115
22,CCOC(=O)CNC(=O)NCc1cc(C)n(-c2ccccc2OC)c1C,-24.9
23,Cc1nccn1CC1CCCN1S(=O)(=O)Cc1cccc(F)c1 (centres undefined),-54
